# Assay outcomes deposited in PubChem by National Center for Advancing Translational Sciences (NCATS).
# Shown is part of a subset that was picked to be rich in hits.
# Methyltransferases = Primary Screen for Target Class Profiling of Small Molecule Inhibitors of Methyltransferases. 25,000 tested, 3.9% active. calls only at 40 µM. purified enzyme, MTase-Glo SAH luminescence; hits give low values; call rule not given here
#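 Each enzyme was assayed with SAM and its substrate. SAH formation detected by MTase-Glo luminescence; single-point 40 uM screen[…].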
# MTase-Glo counter = inhibits MTase-Glo coupling enzymes without methyltransferase. shares compounds with Methyltransferases. MTase-Glo coupled enzymes, SAH conversion luminescence, no MTase. Potency, µM (series often up to 57.3 µM), without a hit: at the top dose activity change, negative = inhibition, most hits filed as inhibitors. 180 tested, 6% active. AID 1745851; active = well fitted inhibition curve with a large enough effect; inconclusive = small, poorly fitted or top-dose-only effect; also: potency is read from the fitted curve at half-maximal effect
# Active calls of the source: *; i = inactive; u = inconclusive; + = active, no number; [ ] = remark or other dose. % is scaled to controls: 0 for no effect and ±100 for the full control effect.
SMILES,Methyltransferases,others
CCCn1c(C)cnc1CC1CCN(C(=O)NCc2ccc(OC)cc2)C1 (centres undefined),+,MTase-Glo counter=-4%
CC(C)OCCCn1c(=O)c2ccccc2n2c(SCC(=O)Nc3cccc(Cl)c3)nnc12,i,
CCCCNC(=O)CCc1nnc2n(Cc3ccc(Cl)cc3)c(=O)c3ccccc3n12,i,
CCOC(=O)c1cc2n(n1)CC(C)(C(=O)NC1CCC(C)CC1)N(CCc1cccs1)C2=O (centres undefined),i,
COc1cc(N2CCOCC2)ccc1NC(=O)c1csc(-c2cccnc2)n1,i,
O=C(CCC[C@@H]1[C@H]2CCCN3CCC[C@@H](CN1Cc1ccccc1)[C@@H]23)Nc1cccnc1,+,MTase-Glo counter=-4%
CCNc1nc2c(s1)C(c1cccc(F)c1)CC(=O)N2 (centres undefined),+,MTase-Glo counter=u
CC(C)OCCCNC(=O)C1c2c(n(C)c3ccccc23)SCC(=O)N1c1ccc(C(C)C)cc1 (centres undefined),i,
CC1CCC(NC(=O)CCCc2nnc3n4nc(-c5ccccc5)nc4c4ccccc4n23)CC1 (centres undefined),i,
Cc1ccccc1CNC(=O)C(C)n1ccc2cc(S(=O)(=O)N3CCCC3)ccc21 (centres undefined),i,
CCCn1c(=O)c2ccc(C(=O)NCC(C)C)cc2n2c(=O)n(CC(=O)Nc3cc(C)cc(C)c3)nc12,i,
COc1ccc(-c2cc3nc4c(c(=O)n3[nH]2)CN(C(=O)CN(C)S(=O)(=O)c2cnc[nH]2)CC4)cc1,+,MTase-Glo counter=-6%
CC(C)CCNC(=O)C1(C)Cn2nc(C(=O)N3CCCC3)cc2C(=O)N1C (centres undefined),i,
CN1CCC(N2C[C@@H]3C[C@H]2C(=O)N(CC2CC2)c2ccccc2O3)CC1,+,MTase-Glo counter=-5%[85.7 µM]
C[C@@H]1C[C@H](C)CN(CCC(=O)Nc2ccc(Br)cc2)C1,i,
Nc1nc(F)nc2c1ncn2[C@@H]1O[C@H](CO)[C@@H](O)[C@@H]1O,i,
O=S(=O)(O)c1ccc(Nc2ncnc3c2ncn3[C@@H]2O[C@H](CO)[C@@H](O)[C@H]2O)cc1,i,
CN1C(=O)C(c2ccccc2)CC12CCN(c1ccnc(N)n1)CC2 (centres undefined),+,MTase-Glo counter=5%
Cc1ccc(C)c(N2CCN(S(=O)(=O)c3cc4[nH]c(=O)[nH]c4cc3Cl)CC2)c1,i,
CCCn1c(=O)c2ccccc2n2c(SCC(=O)Nc3ccc(C)cc3C)nnc12,i,
COc1ccccc1CNC(=O)C1(C)Cn2nc(-c3ccccc3)cc2C(=O)N1Cc1cccc(C)c1 (centres undefined),i,
CCn1c(=O)c(-c2ccc(-c3cncs3)cc2Cl)cc2cnc(Nc3ccc(N4CCN(C)CC4)cc3)nc21,i,
Cc1noc(C)c1-c1cnc(Nc2ccncc2)c2c1CCO2,+,MTase-Glo counter=-3%[85.7 µM]
Cc1cnc(-c2ccccc2)n1C1CCN(S(=O)(=O)c2ccc3c(c2)OCCO3)CC1,i,
CC1(C(=O)NCc2ccccc2)Cn2c(ccc2-c2ccco2)C(=O)N1CCC1=CCCCC1 (centres undefined),i,
SMILES,Methyltransferases,others
CCN(CC)CCCN1C(=O)c2cc3occc3n2CC1(C)C(=O)NC1CCCCCCC1 (centres undefined),i,
CC(C)NC(=O)c1ccccc1OCC1CCCN(Cc2cn(C)c3ccccc23)C1 (centres undefined),+,MTase-Glo counter=4%
COc1cccc(CNC(=O)N2Cc3c(sc4c3CCCC4)-n3cccc3C2c2cccc(OC)c2)c1 (centres undefined),i,
Cn1c(=O)c2ccc(C(=O)NC3CCCCC3)cc2n2c(=O)n(Cc3ccccc3)nc12,i,
CCOc1ccc(CN2C(=O)c3cc4sccc4n3CC2(C)C(=O)NC2CCCC(C)C2C)cc1 (centres undefined),i,
CN1CCN2c3ccccc3Cc3ccccc3C2C1 (centres undefined),i,
CC1CCCCC1NC(=O)C1(C)Cn2c(ccc2-c2ccco2)C(=O)N1Cc1ccccc1F (centres undefined),i,
CC(=O)C1CCC(=O)N1Cc1ccccc1 (centres undefined),i,
CC(C)CN1C(=O)CCc2cc(NC(=O)C3CCC3)ccc21,i,
CN1CCC(N2CC[C@H](c3nc4ccc(C(F)(F)F)cc4[nH]3)C2)CC1,+,MTase-Glo counter=2%[85.7 µM]
Cc1ccc(Cn2c(=O)c3ccccc3n3c(CCC(=O)N4CCN(C5CCCCC5)CC4)nnc23)cc1,i,
CCCN1CCC=C(c2cc(-c3ccc(C)cc3)no2)C1,i,
O=C(NCC1CCN(c2cc(-c3ccccc3)[nH]n2)CC1)c1ccc2nc[nH]c2c1,i,
COC(=O)C1=COC(O[C@@H]2O[C@H](CO)[C@@H](O)[C@H](O)[C@H]2O)C2C(C)C(=O)CC12 (some centres undefined),i,
Cc1ccc([C@@H]2CN(c3cc(N4CCC(O)CC4)ncn3)C[C@H]2N(C)C)cc1,+,MTase-Glo counter=-3%
CNC(=O)NCCc1ncc(C)n1C1CCCCCCC1,+,MTase-Glo counter=0%
COc1ccc(-c2cc3n(n2)CC(C)(C(=O)NCc2ccccc2OC)N(c2cccc(SC)c2)C3=O)cc1 (centres undefined),i,
Cc1ccccc1-c1[nH]nc2ncc(-c3c(C)noc3C)nc12,+,MTase-Glo counter=-4%[85.7 µM]
O=C(NC1CC1)c1ccc2c(=O)nc3c(-c4ccccc4)n[nH]n3c2c1,i,
COc1cc(/C=C(\C#N)C(=O)Nc2nnc(C(F)(F)F)s2)ccc1OCc1ccc(C(F)(F)F)cc1C(F)(F)F,i,
CCCCOc1ccccc1-c1cc2n(n1)CC(C)(C(=O)NC1CCCCCC1)N(CC)C2=O (centres undefined),i,
CCC(C)NC(=O)c1ccc2c(=O)n(C)c3nn(CC(=O)c4ccc(F)cc4)c(=O)n3c2c1 (centres undefined),i,
CCCNc1cc(N2CCC(CCC(=O)NCCN3CCCCCC3)CC2)ncn1,+,MTase-Glo counter=1%
CCOc1cccc(CN(C)C(=O)CN2CC3(CCN(C)CC3)CC2=O)c1,i,
O=C(NC1CCCC1)N1CCCC(C(=O)N2CCC(c3nc4ncccc4[nH]3)C2)C1 (centres undefined),i,
SMILES,Methyltransferases,others
C=C(C(=O)O)C1CC(OC(=O)CC(C)CC)C2(C)CCCC(=C)C2C1 (centres undefined),i,
O=C(CCc1nnc2n(Cc3ccc(F)cc3)c(=O)c3ccccc3n12)NCc1ccc(F)cc1,i,
Cc1ccc(CCNC(=O)CCCn2ccc3cc(S(=O)(=O)N4CCCC4)ccc32)cc1,i,
COc1ncccc1-c1nccn2c(C3CN(Cc4ccccc4O)C3)ncc12,+,MTase-Glo counter=2%[85.7 µM]
CC1(C(=O)NC2CCCC2)Cn2c(ccc2-c2ccco2)C(=O)N1CCCc1ccccc1 (centres undefined),i,
Cc1ccc(NC(=O)Cn2c(=O)oc3cc(S(=O)(=O)N4CCCC4)ccc32)c(Br)c1,i,
CNC(=O)C1(N2CCC[C@H]2C(=O)N(C)CCN(C)C)CCC1,i,
Cc1ccc(CN2C(=O)c3ccc(-c4ccco4)n3CC2(C)C(=O)NC2CCCCCC2)cc1 (centres undefined),i,
C=CC(=O)N1CCC[C@@H](n2nc(-c3cccc(C(=O)Nc4ccc(C(C)C)c(C)c4)c3)c3c(N)ncnc32)C1,i,
CCOC(=O)c1cc2n(n1)CC(C)(C(=O)NCc1ccccc1OC)N(c1ccc(CC)cc1)C2=O (centres undefined),i,
C[C@]1(O)CC[C@@H]2C(C(=O)O)=CO[C@@H](O[C@@H]3O[C@H](COC(=O)c4ccc(O)cc4)[C@@H](O)[C@H](O)[C@H]3O)[C@@H]21,i,
